Screens deposited in PubChem BioAssay by National Center for Advancing Translational Sciences (NCATS).
The list is not random: actives were taken first. Their share in the collection is about 19%.
MARV entry inh: Marburg virus entry inhibition. Marburg virus pseudotyped entry inhibition, cell reporter. Potency, µM (highest dose often 37.8 µM), for inactives: at the highest dose activity change, negative = inhibition, actives largely listed as inhibitors. 1.8% of 300,000 active; calls by dose curve; tested in HEK293 cells; also: potency is read from the fitted curve at half-maximal effect; % is scaled to controls: 0 for no effect and ±100 for the full control effect
Shiga toxin inh: Shiga toxin inhibition. Vero cells, Shiga toxin protein synthesis inhibition reporter. inhibition, % at 38.7 µM. 9.2% of 290,000 active; in the data active = inhibition mostly above about 28%, no sharp cut-off; inactive = mostly below about 43%; also: 0% is about no effect
Cycloheximide cs: counter-screen for Shiga toxin inhibitors: cycloheximide protein synthesis inhibition. 12% of 300,000 active. cell reporter, cycloheximide protein synthesis inhibition counterscreen. max response, %. AID 2314; in the data active = max response mostly above about 13%, no sharp cut-off; inactive = mostly below about 14%; also: read at 38.3 µM for the half of the compounds with a filed dose; 0% is about no effect
Pf growth 96h: inhibits malaria parasite growth, 96 h | AID 504834 | 6.9% of 320,000 active | P. falciparum luciferase reporter growth, 96 h | Potency, µM (doses to about 28.7 µM), for the others: top-dose activity change, negative = inhibition, most hits filed as inhibitors; also: potency is read from the fitted curve at half-maximal effect; % is scaled to controls: 0 for no effect and ±100 for the full control effect
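Erythrocytes infected with luciferase-expressing P. falciparum were dispensed at 2% hematocrit and 0.05% parasitemia (final), then incubated with compounds 96 hours at 37 C in 5% CO2. Luminescence after detection reagent addition reported growth.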
LASV entry inh: blocks Lassa virus binding to or entry into cells. Lassa virus pseudotype entry inhibition, cell reporter. Potency, µM (doses to about 37.9 µM), for inactives: top-dose activity change, negative = inhibition, most hits filed as inhibitors. 1.2% of 300,000 active. AID 540256; calls by dose curve; tested in HEK293 cells; also: potency is read from the fitted curve at half-maximal effect; % is scaled to controls: 0 for no effect and ±100 for the full control effect; nearly all actives have a fitted effect of over 50% in size
Pf growth 48h: P. falciparum growth inhibition at 48 hours (one generation) | P. falciparum luciferase growth in erythrocytes, 48 h | Potency, µM (series often up to 28.7 µM), inactives show top-dose activity change, negative = inhibition, usual class: inhibitors | 5.9% of 310,000 active; also: potency is read from the fitted curve at half-maximal effect; % is scaled to controls: 0 for no effect and ±100 for the full control effect
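Luminescence readout; reporter = integrated firefly luciferase in P. falciparum. RBC culture at 2% hematocrit, 0.1% parasitemia final, 37 C/5% CO2; decreased signal taken as growth inhibition.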
* marks the source's active call; other numbers are inactive results; i = inactive; ? = inconclusive; · = no result given; [ ] = dose if it differs, or a comment. Unless noted, calls follow the shape of the dose curve; as a rule, active = well fitted inhibition curve with a large enough effect; inconclusive = small, poorly fitted or top-dose-only effect, or another doubt; inactive = no such curve, though single readings can be large or run the other way.

SMILES	MARV entry inh	Shiga toxin inh	Cycloheximide cs	Pf growth 96h	LASV entry inh	Pf growth 48h
Cc1ccc(S(=O)(=O)N[C@H](C(=O)N2CCC3(O)CCCCC3C2)c2ccccc2)cc1 (stereo partly drawn)	-17%	14	0	?	-29%	-9%
O=C(c1ccc(Br)o1)N1CCC(c2nc3ccccc3[nH]2)CC1	5%	·	·	?	7%[46.1 µM]	?
Cc1oc2cc3oc(=O)c(CC(=O)NCC(=O)N[C@@H](C(=O)O)c4ccccc4)c(C)c3cc2c1C	·	-3	-2	0%	·	12%
O=C(COc1ccc2c3c(c(=O)oc2c1)CCC3)NCc1ccccn1	·	-4	-7	?	·	32%
CN(C)CCc1c[nH]c2ccc(CS(=O)(=O)N3CCCC3)cc12	·	·	·	4%	·	7%
Cc1cc(F)ccc1NCc1ccc([N+](=O)[O-])cc1	-26%[46.1 µM]	71*	30*	?	8%	-15%
O=C(CC1Sc2ccccc2NC1=O)Nc1cccc(C(F)(F)F)c1 (stereo not drawn)	·	·	·	·	-8%[46.1 µM]	·
CSc1nnc(-c2sccc2OCc2ccc(C)cc2)n1C	-18%	-5	-3	?	0%	?
Cc1nc(SCC(=O)Nc2nc3ccccc3s2)c(C#N)c(C)c1C	?	34	29*	?	?	-71%
CCC(Oc1ccccc1)C(=O)Nc1cccc(OCc2cc(=O)n3cccc(C)c3n2)c1 (stereo not drawn)	·	·	·	·	-5%[46.1 µM]	·
Cc1ccc(C(=O)CSc2nnc3ccccn23)c(C)c1	?	35	27*	113%	?	92%
CC(C)OC(=O)c1c(N)n(Cc2ccco2)c2nc3ccccc3nc12	-1%	-12	-1	146%	-2%	-9%
CCOc1ccc(CCNC(=O)c2nnn(CC(=O)Nc3ccc(C)cc3)c2N)cc1OCC	·	-5	-11	39%	·	4%
COc1cc2nc(CC(C)C)n(NC(=O)c3ccccc3Br)c(=O)c2cc1OC	·	-2	-4	-27%	·	16%
O=C(CSCCO)Nc1ccccc1	-1%	-14	1	47%	11%	0%
COc1ccc(N2CCN(C(=O)CSc3nnc4n3C(C)(C)Cc3ccccc3-4)CC2)cc1	-19%	33	7	?	-24%	12µM*
Cc1cc(NC(=O)CN2C(=O)CC(c3ccco3)Sc3ccccc32)no1 (stereo not drawn)	·	3	1	12µM*	·	?
O=c1[nH]c(/C=C/c2ccccc2F)nc2ccccc12	·	71*	34*	-30%	·	154%
CCCCOc1ccc(C(=O)N=c2sccn2C)cc1OC	·	65*	44*	69%	·	87%
COc1ccc(-c2csc(NC(=O)c3ccccc3C(=O)O)n2)cc1	·	16	7	35%	·	12%
CCOC(=O)c1cc(C)n(CC2CCC(C(=O)Nc3ccc(OC)c(OC)c3)CC2)c1C (stereo not drawn)	·	·	·	·	2%[46.1 µM]	·
COc1cccc(N2CCN(C(=S)Nc3ccc(F)cc3)CC2)c1	·	-3	-3	?	·	7%
O=C(OCC#CCSc1nc2ccccc2o1)c1ccco1	9%	31*	13*	9%	-31%[14.3 µM]	40%
CC(Oc1ccc(Cl)cc1Cl)C(=O)Nc1ccncc1 (stereo not drawn)	?	-18	-7	-5%	-19%	10µM*
CC1=C(C(=O)Nc2ccccn2)C(c2ccc(Br)cc2)NC(=S)N1 (stereo not drawn)	?	50*	37*	50%	-10%	37%
SMILES	MARV entry inh	Shiga toxin inh	Cycloheximide cs	Pf growth 96h	LASV entry inh	Pf growth 48h
COC(=O)[C@@H](NC(=O)c1ccc(OC2CCN(Cc3ccccn3)CC2)cc1)C(C)C	·	37	-3	22%	·	-17%
Cc1nnc(SCC(=O)N2CCN(c3ccccc3)CC2)n1C1CC1	27%	·	·	?	13%	?
Cc1csc(CNc2ncnc3ccc(-c4c(C)noc4C)cc23)c1	·	7	11	·	·	·
COc1ccc(/C=C2/C(=O)ON=C2C)cc1Cl	-9%[46.1 µM]	35	-2	-5%	-4%[46.1 µM]	20%
CCOC(=O)c1cnn(-c2ccc(Cl)cc2)c1C1CCN(C(=O)OC(C)(C)C)CC1	?	-21	5	-29%	3.3µM*	·
COc1cccc(-n2nc(-c3ccnn3-c3cccc(Cl)c3)c(=O)n(C)c2=O)c1	·	-5	0	?	·	?
C=CCn1c(Sc2ccccc2)nc2c1c(=O)[nH]c(=O)n2C	2%	-5	-1	8%	2%	12µM*
Cc1snc(SCC(=O)c2ccc(Cl)cc2)c1C#N	?	58*	35*	242%	25%	97%
Cc1ccc(C(=O)Nc2ccc3c(c2)ncn3C)cc1	?	112*	26*	3%	?	238%
O=C(Cn1cnc2cc([N+](=O)[O-])ccc2c1=O)N(Cc1ccccc1)C1CCS(=O)(=O)C1 (stereo not drawn)	0%	-15	-3	7%	15%	-3%
CCOC(=O)C1CCN(C(=O)CC(C)c2ccccc2)CC1 (stereo not drawn)	18%	-8	18	?	-10%	14%
COc1ccccc1C(=O)NC(=S)Nc1ccc(NC(=O)c2ccco2)cc1	?	23	8	5.2µM*	-2%[46.1 µM]	?
CC(C)[N+](C)(C)CC(O)CN(c1ccccc1)c1ccccc1 (stereo not drawn)	11%	-5	-5	-24%	?	-1%
COc1ccc(-c2c(-c3ccc(OCC(=O)NN)cc3O)n[nH]c2C)cc1	-17%[46.1 µM]	-11	-2	9.3µM*	-3%	?
O=C(CSc1nc2ccc(Cl)cc2o1)NCc1ccc2c(c1)OCO2	-5%	0	1	?	-21%	·
CC[C@H]1OC(=O)[C@H](C)[C@@H](O[C@H]2C[C@@](C)(OC)[C@@H](O)[C@H](C)O2)C(C)[C@@H](O[C@@H]2O[C@H](C)C[C@H](N(C)C)[C@@H]2O)[C@](C)(OC)C[C@@H](C)C(=O)[C@H](C)[C@@H](O)[C@]1(C)O (stereo partly drawn)	·	·	·	1.3µM*	·	13µM*
Cc1cccc(S(=O)(=O)NNC(=O)c2cc(-c3ccc(F)cc3)nc3ccccc23)c1	·	-11	-3	-2%	·	?
CCCNC(=O)Cn1cnc2sc(C(=O)NCCN(CC)CC)c(C)c2c1=O	1%[46.1 µM]	-10	-3	130%	-8%	24%
COc1cc(OC)c(NC(=O)c2ccc3c(SCC(=O)O)c4c(nc3c2)CCCC4)cc1Cl	·	-12	-3	226%	·	5.2µM*
CC(=O)c1sc(NC(=O)c2cccc(C)c2)nc1C	?	68*	43*	i	·	284%
CCc1ccc(OCC(=O)NCCc2ccc3c(c2)OCCO3)cc1	·	·	·	-29%	·	?
O=c1c(O)c(-c2cc(O)c(O)c(O)c2)oc2cc(O)cc(O)c12	22µM*	·	·	-17%	?	3%
NC(=O)C1CCN(C(=O)c2cc(-c3ccc(Cl)cc3)nc3ccccc23)CC1	-5%	·	·	·	-16%	·
N#Cc1c(NC(=O)C2CCCO2)sc2c1CCCCCC2 (stereo not drawn)	?	84*	39*	126%	-5%	79%
CC(C)OC(=O)C(CC(=O)O)N1CCOCC1 (stereo not drawn)	11%	-6	-2	-17%	7%	27%
